Measurements taken from PubChem BioAssay AID1159580 (chemical genetic matrix, 2015).
Out of some 5,500 compounds screened, about 2,000 (36%) were called active. About 18% were inconclusive and are not listed. No stated cut-off is given here; in the data, active means normalized growth mostly below about 0.91 (no sharp cut-off); inconclusive means no clear call, values can overlap the other calls; inactive means mostly above about 0.92. Some of the results follow.

Assay: chemical genetic growth profiling, strain panel (AID 1159580);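 further: tested at 20 µM; growth read once vehicle control cultures reached saturation at 30 °C; 1 = growth at the plate median or of vehicle wells; lower values mean less growth of the strain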
Conditions: S. cerevisiae deletion strains, growth OD

Measured: normalized growth

CC(N)[C@H](O)c1ccc(O)c(O)c1 (some centres undefined)
inactive: locus YAL013W, strain DEP1, hits give low values 0.998 | locus YAL040C, strain CLN3, hits give low values 1.05 | locus YCL061C, strain MRC1 (second series), hits give low values 0.993 | locus YDR150W, strain NUM1, hits give low values 0.995 | locus YDR363W, strain ESC2, hits give low values 0.989 | locus YER002W, strain NOP16, hits give low values 1 | locus YJR075W, strain HOC1, hits give low values 0.983 | locus YNL153C, strain GIM3, hits give low values 0.986 | locus YNL175C, strain NOP13, hits give low values 1.01 | locus YNL197C, strain WHI3, hits give low values 1.01 | locus YNL224C, strain SQS1, hits give low values 0.992 | locus YNL322C, strain KRE1, hits give low values 1.01 | locus YOR083W, strain WHI5 (second series), hits give low values 0.988 | locus YPL055C, strain LGE1, hits give low values 1
